Shown are actives, neighbours in structure and some others; about 11% of the full set was active somewhere.
ALDH1A1 block – qHTS Assay for Inhibitors of Aldehyde Dehydrogenase 1 (ALDH1A1). Potency, µM (doses to about 75.3 µM), for inactives: at the top dose activity, negative = inhibition, most hits filed as inhibitors. AID 1030, 2008. actives 7.3% (n = 220,000). Purified ALDH1A1, NADH fluorescence, propionaldehyde substrate. Aldehyde dehydrogenase 1A1 (Homo sapiens), P00352;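 note: potency is the fitted concentration of half-maximal effect; plate controls were no enzyme wells and a reference inhibitor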
Target sequence (P00352 whole entry, looked up): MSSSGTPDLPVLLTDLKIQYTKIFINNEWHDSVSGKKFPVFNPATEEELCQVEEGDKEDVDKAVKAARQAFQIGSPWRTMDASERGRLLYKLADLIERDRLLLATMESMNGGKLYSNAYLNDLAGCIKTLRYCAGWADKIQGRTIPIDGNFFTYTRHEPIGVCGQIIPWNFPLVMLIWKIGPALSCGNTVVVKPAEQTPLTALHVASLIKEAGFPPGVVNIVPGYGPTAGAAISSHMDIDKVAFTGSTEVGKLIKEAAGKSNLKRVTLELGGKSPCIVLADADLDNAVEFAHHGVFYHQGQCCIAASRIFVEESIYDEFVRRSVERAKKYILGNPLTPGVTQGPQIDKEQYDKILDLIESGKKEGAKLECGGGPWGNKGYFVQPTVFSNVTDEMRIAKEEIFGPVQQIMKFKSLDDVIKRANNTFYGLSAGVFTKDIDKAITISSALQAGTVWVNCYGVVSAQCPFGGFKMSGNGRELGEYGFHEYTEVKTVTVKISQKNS
ALOX12 inhib – qHTS Assay for Inhibitors of 12-hLO (12-human lipoxygenase). Polyunsaturated fatty acid lipoxygenase ALOX12 (Homo sapiens), P18054. purified 12-hLO, xylenol orange hydroperoxide absorbance. Potency, µM (top dose mostly 57.1 µM), for the others: at the top dose activity change, negative = inhibition, most hits filed as inhibitors. actives 0.12% (n = 150,000). AID 1452, 2008; active = well fitted curve in the direction sought with a large enough effect; inconclusive = small, poorly fitted or top-dose-only effect, or another doubt; inactive = no such curve, though single readings can be large; an effect the other way counts as inactive or inconclusive; note: potency is the fitted concentration of half-maximal effect; nearly all actives have a fitted effect of over 55% in size
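150 nM 12hLO, 25 mM Hepes pH 7.0 + 0.01% Triton X-100; cpd preinc 15 min RT; 40 uM arachidonic acid, 30 min RT; Fe-XO 30 min; A573/A405 ratio as read-out.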
IMPase cell inh – qHTS Assay for Identifying the Cell-Membrane Permeable IMPase Inhibitors | CHO-M1 cells, IP1 accumulation, HTRF TR-FRET ratio | inhibition (IP1 accumulation), % at 46.1 µM | 120,000 tested, under 10 active | Inositol monophosphatase 1 (Rattus norvegicus), P97697; active = well fitted curve in the direction sought with a large enough effect in the signal ratio, not every such curve was filed as active; inconclusive = small, poorly fitted or top-dose-only effect, or a change in a side signal; inactive = no such curve, though single readings can be large or run the other way; the % refers to the signal ratio;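 note: cells stimulated with carbachol in lithium chloride buffer; plate controls were DMSO basal wells for no effect and reference inhibitor wells for full effect; higher means more IMPase inhibition seen as more IP1 and lower FRET ratio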
Target sequence (P97697 whole entry, looked up): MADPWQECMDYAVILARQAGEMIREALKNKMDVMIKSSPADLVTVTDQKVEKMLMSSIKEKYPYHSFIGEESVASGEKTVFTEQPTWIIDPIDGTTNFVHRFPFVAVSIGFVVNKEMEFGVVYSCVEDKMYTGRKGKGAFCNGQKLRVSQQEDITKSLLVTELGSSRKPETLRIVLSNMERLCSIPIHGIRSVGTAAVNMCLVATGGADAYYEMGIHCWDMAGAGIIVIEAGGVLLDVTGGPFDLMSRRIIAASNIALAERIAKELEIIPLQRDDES
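CHO-M1, 2000 cells/well, cultured 16–30 h; cpd up to 46 uM; carbachol (50 uM solution, stimulation buffer w/ 50 mM LiCl, pH 7.4), 30 min 37C; IP-One TR-FRET, 10 min RT; Ex 320/Em 665, 620; Hill-fit AC50.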
PNC inhibitor – High Content Assay for Compounds that inhibit the Assembly of the Perinucleolar Compartment; activity change (PNC), negative = inhibition, % at 10 µM; AID 2417, 2010; actives 3.1% (n = 140,000); PC3M PTB-GFP, PNC prevalence imaging, 16 h; stronger effect = lower value;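 active = readout at or below -70, meaning at least 70% loss of cells showing the perinucleolar compartment, a nuclear body marking cancer cells; inconclusive = readout between -30 and a set limit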;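 note: plate controls were DMSO wells for no effect and camptothecin positive control wells for full effect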
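PC3M cells stably expressing PTB-GFP, 750–1000 cells/well, treated 16 h at 37 °C with compound (23 nl of library stock), in duplicate. After paraformaldehyde fixation and Hoechst stain, imaged at 20x; PNC prevalence scored by image analysis.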
HPGD inh – qHTS Assay for Inhibitors of HPGD (15-Hydroxyprostaglandin Dehydrogenase); 15-hydroxyprostaglandin dehydrogenase [NAD(+)] (Homo sapiens), P15428; purified HPGD, NADH fluorescence kinetic, PGE2 substrate; Potency, µM, for the others: at the top dose activity change, negative = inhibition, actives largely listed as inhibitors; actives 4.3% (n = 150,000); note: potency is the fitted concentration of half-maximal effect
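20 nM HPGD preincubated 15 min at room temperature with compound in 50 mM Tris-HCl pH 8, 0.01% Tween 20. Started with 1 mM NAD+ and 30 uM prostaglandin E2; NADH fluorescence (360/450 nm) read 5 times over 30-s intervals, last minus first.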
IMPase Li inh – qHTS Assay for Identifying the Cell-Membrane Permeable IMPase Inhibitors: Potentiation with Lithium; CHO-M1 cells, IP1 TR-FRET (IP-One), carbachol + lithium; Potency, µM (series often up to 59.4 µM), inactives show at the highest dose activity, negative = IMPase inhibition, actives largely listed as inhibitors; actives 0.35% (n = 210,000); active = well fitted curve in the direction sought with a large enough effect; inconclusive = small, poorly fitted or top-dose-only effect, or another doubt; inactive = no such curve, though single readings can be large; an effect the other way counts as inactive or inconclusive;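 note: IP1 builds up when IMPase is blocked and the TR-FRET signal falls; potency is the fitted concentration of half-maximal effect; plate controls were basal vehicle for no effect and high inhibitor control for full effect; nearly all actives have a fitted effect of over 50% in size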
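IP1 accumulation measured by competitive TR-FRET in lysed CHO-M1 cells after 30 min compound exposure at 37C, with a small lithium addition to potentiate weak responses. Hill-equation AC50 from ratio and donor-channel data.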
* hit, by the source's call; ? = inconclusive; . = no result shown; [ ] = another dose, or the depositor's remark. Unless noted, calls come from the whole dose curve; as a rule, active = well fitted inhibition curve with a large enough effect (not every such curve was filed as active); inconclusive = small, poorly fitted or top-dose-only effect, or another doubt; inactive = no such curve, though single readings can be large or run the other way. Unless noted, % is set by controls: 0 for no effect and ±100 for the full control effect.

SMILES	ALDH1A1 block	ALOX12 inhib	IMPase cell inh	PNC inhibitor	HPGD inh	IMPase Li inh
COc1ccc(C2CC(=O)c3cnc(N4CCN(Cc5ccccc5)CC4)nc3C2)cc1 (stereo unspecified)	?	18.4%	-1.0[1.84 µM]	-19.2	?	33.8%[38.3 µM]
O=c1c(-c2ccccc2)nc2cnc(N3CCOCC3)nc2n1-c1ccccc1	?	-0.2%	.	.	?	-8.6%
CN(C)c1ccc(-c2nc3ccccn3c2Nc2ccc3c(c2)OCCO3)cc1	.	.	-3.4	.	.	.
CCC(=O)NC(=S)Nc1cccc(NC(=O)c2ccccc2Cl)c1	?	-3.1%	2.0	-29.1	-6.1%	0.8%[38.3 µM]
NNc1nc2ccc(Cl)cc2s1	35.5µM*	?	7.7	46.0	-16.6%	4.1%
Cc1cc2c(cc1C)-c1nnnn1C(C)(C)C2	7.08µM*	0.9%	4.0	11.9	-4.3%	23.0%[38.3 µM]
O=C(Cc1ccccc1)Nc1ccc(Br)c(Cl)c1	15.8µM*	-4.2%	.	-82.1*	-21.1%	12.1%
O=C(CSc1ncc(-c2ccccc2)n1C1CCCC1)N1CCc2ccccc21	3.55µM*	-6.8%	10.3	12.9	-9.4%	6.2%[38.3 µM]
CC(C)(C)NS(=O)(=O)c1ccc(CCC(=O)NCc2ccc3c(c2)OCO3)cc1	-3.5%	-4.5%	9.4	278.4	-12.2%	0.0%
Cc1cnc(CNc2ncncc2-c2ccoc2)cn1	?	.	.	.	.	6.5%
O=C(CN1CCc2ccccc21)NC(=O)NCc1ccccc1	7.08µM*	.	.	.	.	18.3%
CC(C)(C)[C@@]1(O)CCN2C[C@@H]3c4ccccc4CCc4cccc(c43)[C@@H]2C1	.	-4.3%	6.6	.	.	.
O=C1Nc2c(c(=O)[nH]c(=O)n2-c2ccccc2)C1(NS(=O)(=O)c1ccc(Cl)cc1)C(F)(F)F (stereo unspecified)	.	.	-7.4	.	.	.
COc1ccc(C2C3=C(CCCC3=O)Nc3nc(SCc4ccccc4)nn32)cc1OC (stereo unspecified)	1.8%	27.8%	1.8	-85.8*	-16.1%	-9.8%[38.3 µM]
Cc1cc(C)n2nc(SCN3C(=O)c4ccccc4C3=O)nc2n1	?	-9.0%	-0.6	22.9	22.4µM*	12.6µM*
CCC(OC(=O)c1nsc(Cl)c1Cl)C(=O)NCc1cccs1 (stereo unspecified)	2.9%	4.1%	2.1	-20.2	25.1µM*	0.7%
CCOc1cc(C2C(C(=O)OC)=C(C)NC3=C2C(=O)c2ccccc23)cc(Br)c1OCC (stereo unspecified)	.	.	-0.2	.	.	.
O=c1cc(CSc2nc3ccccc3[nH]2)c2ccccc2[nH]1	-4.6%	-1.2%	0.2	?	7.94µM*	32.9%[38.3 µM]
Nc1nc(SCC(=O)Nc2cc(-c3ccccc3)nn2-c2ccccc2)n[nH]1	10µM*	4.8%	5.7	?	-5.5%	3.0%[38.3 µM]
Cc1ccccc1OCC(=O)Nc1ccc(C(N)=O)cc1	18.9%	-4.5%	-7.3	-4.6	-7.7%	6.9%[38.3 µM]
S=C(Nc1ccccc1Oc1ccccc1)NC1CCCC1	-16.7%	.	.	.	.	16.4%
COc1cc(CNc2ccc(O)cc2)cc(Br)c1OCc1ccccc1F	22.4µM*	?	4.6	14.5	-11.3%	16.9%
O=C(Nc1ccc([N+](=O)[O-])cc1)c1ccccc1F	-14.0%	.	.	.	.	-4.3%
CO/N=C\c1ccc(C(=O)N2[C@H](c3ccc(C)cc3)[C@@H](C)CC[C@H]2C(=O)OC)cc1	5.0%[13.5 µM]	.	.	.	.	.
CCN(C(=O)CSc1nc2cc(Cl)ccc2c(=O)n1Cc1ccco1)C1CCS(=O)(=O)C1 (stereo unspecified)	17.8µM*	.	.	.	.	16.7%
SMILES	ALDH1A1 block	ALOX12 inhib	IMPase cell inh	PNC inhibitor	HPGD inh	IMPase Li inh
Cc1cccc(Cn2nnc3c2C(=O)c2ccccc2C3=O)c1	-5.5%	-0.8%	12.8	26.3	14.1µM*	13.1%
COc1ccccc1-c1nccc(NCc2cnc(C)cn2)n1	3.4%	-5.0%	.	.	-16.6%	-5.0%
C=CCN1C(=O)S/C(=C/c2ccsc2)C1=O	12.6µM*	3.2%	-2.9	-9.6	-24.1%	33.6%
O=C(O)/C=C/C(=O)Nc1ccc(-c2ccccc2)cc1	3.16µM*	.	.	.	.	-4.0%
CCCC(=O)NC(=S)Nc1ccccc1OC	3.0%	-17.0%	-6.4	4.4	-16.4%	-10.2%[38.3 µM]
COc1ccc(C2=CC(c3ccc(F)cc3)n3nnnc3N2)cc1 (stereo unspecified)	-11.5%	-13.7%	6.1	-5.6	-14.0%	-6.6%[38.3 µM]
COc1ccc(NC(=O)N2CC3(CCN(C(=O)c4ccco4)CC3)C2)cc1	15.8µM*	0.8%	.	.	-3.9%	-9.9%
CC(Oc1ccc(Cl)cc1Cl)C(=O)NC1=NN(c2ccccc2)C(=O)C1 (stereo unspecified)	14.8%	8.91µM*	3.6	1.3	-6.3%	-7.5%[38.3 µM]
CS(=O)(=O)c1ccc(C(=O)Nc2ccc(N3CCOCC3)cc2)c(Cl)c1	14.4%	.	.	.	.	0.5%
CCOC(=O)CNS(=O)(=O)c1ccc2c3c(cccc13)C(=O)N2CC	?	.	.	.	.	16.5%
Cc1ccnc(N=Cc2nc(-c3ccccc3Br)oc2O)c1	3.98µM*	.	.	.	.	8.2%
C=CCc1cccc(OC)c1OCCOCCn1ccnc1	20µM*	1.4%	.	16.9	-1.4%	5.6%
CC(=O)NCCn1c(SCc2cccc([N+](=O)[O-])c2)nc2ccccc2c1=O	?	.	.	.	.	-2.0%
Cc1nnc(NC(=O)c2ccc3c(c2)C(=O)N(CC2CCCO2)C3=O)s1 (stereo unspecified)	?	1.8%	-2.0	-90.0*	-1.7%	1.4%[38.3 µM]
COc1ccc(C2c3cc(OC)c(OC)cc3Cc3c4cc(OC)c(OC)cc4cc[n+]32)cc1OC (stereo unspecified)	-2.4%	.	.	.	-9.8%	23.9%
S=C1NCN(Cc2cccnc2)CN1	-0.1%	.	.	.	.	.

Screening results as filed in PubChem.
